# Experimental data published in PubChem BioAssay (Tox21).
# Results filed as inconclusive are left out. Calls of active or inactive are those of the source. Calls follow the shape of the dose curve; as a rule, active = well fitted cell-killing curve with a large enough effect in the repeat runs; inconclusive = weak or mixed curves, or effect the other way; inactive = flat fitted curve, though single readings scatter.
# Test: qHTS RealTime-Glo MT Cell Viability Assay in HepG2 cells - 40 hour (AID 1224870); also: nearly all actives have a fitted effect of over 50% in size
# Settings: RealTime-Glo luminescence; series mostly up to 76.8 µM; activity change, negative = cytotoxic: at the top concentration
# Source text: National Center for Advancing Translational Sciences [NCATS]
# NIH Chemical Genomics Center [NCGC]
# U.S. Environmental Protection Agency [EPA]
# National Institutes of Environmental Health Sciences [NIEHS]
# National Toxicology Program [NTP]
# U.S. Food and Drug Administration [FDA]
# Measure of cell viability is critical in the cell-base assay. Analysis of cell viability is necessary for the characterization of cell responses to cytotoxic drugs and environmental stress. A RealTime-Glo MT Cell Viability Assay to monitor cell viability in real time of continues cell culture during 40 hours of compound treatment was used to screen Tox21 10K library compounds in HepG2 cells. The RealTime-Glo MT Cell Viability Assay is a nonlytic, homogeneous, bioluminescent method to measure cell viability in real time using a simple, plate-based method. The assay involves adding NanoLuc luciferase and a cell-permeant prosubstrate to cells in culture. Viable cells reduce the proprietary prosubstrate to generate a substrate for NanoLuc luciferase. This substrate diffuses from cells into the surrounding culture medium, where it is rapidly used by the NanoLuc Enzyme to produce a luminescent signal. The signal correlates with the number of viable cells, making the assay well suited for cytotoxicity studies.
# Tox21 Assay Protocol Summary:
# The mixture of HepG2 cell suspension and reagents were dispensed at 600cells/6 ul/well in 1536-well tissue culture treated black solid bottom plates using a Multidrop dispenser. After the assay plates were incubated at a 37 C/5% CO2 incubator for 5 hours, 23 nL of compounds dissolved in DMSO, positive and negative controls was transferred to the assay plate by a pintool work station. The plates were incubated at 37 C for 40 hours. The luminescence intensity were measured at 0h, 8h, 16h, 24h, 32h and 40h time points using ViewLux plate reader during compound treatment.
# % is scaled to controls: 0 for no effect and ±100 for the full control effect.
row,SMILES,"activity change, negative = cytotoxic"
1,CCCCNc1ccc(C(=O)OCCN(CC)CC)cc1,-1.22% [at 35.3 µM] (inactive)
2,COc1ccccc1OCC(O)COC(N)=O (stereo not given),-3.88% [at 35.3 µM] (inactive)
3,CC1(C)O[C@@H]2C[C@H]3[C@@H]4CCC5=CC(=O)CC[C@]5(C)[C@@]4(F)[C@@H](O)C[C@]3(C)[C@]2(C(=O)CCl)O1,-9.89% [at 35.3 µM] (inactive)
4,FC(F)(F)C(F)(F)C(F)(F)C(F)(F)C(F)(F)C(F)(F)C(F)(F)C(F)(F)Br,1.44% [at 35.3 µM] (inactive)
5,C=Cc1ccccc1,-1.86% (inactive)
6,CN(CCCN1c2ccccc2CCc2ccccc21)CC(=O)c1ccc(Cl)cc1,-10.2% [at 35.3 µM] (inactive)
7,FC(F)(F)c1ccccc1,-1.15% (inactive)
8,CC(C)NC[C@@H](O)COc1cccc2ccccc12,-0.303% [at 35.3 µM] (inactive)
9,CCCCC(CC)COC(=O)COc1cc(Cl)c(Cl)cc1Cl (stereo not given),-2.52% (inactive)
10,Cc1ccc([N+](=O)[O-])c(N)c1,-0.434% (inactive)
11,CN(C)Cc1ccccc1,1.59% (inactive)
12,CCN(O)CC,-1.62% (inactive)
13,CCc1cc2cc(OC)c(OC)cc2c(Cc2ccccc2)n1,-7.3% [at 35.3 µM] (inactive)
14,CN1CCN(c2c(F)cc3c(=O)c(C(=O)O)cn4c3c2SCC4)CC1,3.26% [at 35.3 µM] (inactive)
15,CCN(CC)CCNC(=O)COc1ccc(Cl)cc1,-0.237% [at 35.3 µM] (inactive)
16,CC(C)(C)c1ccc(OC(=O)c2ccccc2O)cc1,-2.7% (inactive)
17,C=CCCC=C,15.8% (inactive)
18,NC(=O)Cc1cccc(C(=O)c2ccccc2)c1N,1.68% [at 35.3 µM] (inactive)
19,Cc1ccc(C=O)s1,-2.66% (inactive)
20,O=C1CCCc2ccccc21,0.32% (inactive)

row,SMILES,"activity change, negative = cytotoxic"
1,CC1=CC(=O)CC(C)(C)C1=O,0.714% (inactive)
2,Cc1onc(-c2ccccc2)c1C(=O)Cl,1.04% [at 35.3 µM] (inactive)
3,CCCN(CCC)C(=O)C(CCC(=O)O)NC(=O)c1ccccc1 (stereo not given),0.58% [at 35.3 µM] (inactive)
4,OCC(CBr)(CBr)CBr,0.207% (inactive)
5,CCN(CC)CC1CCCCN1CC(=O)N1c2ccccc2C(=O)Nc2cccnc21 (stereo not given),0.499% [at 35.3 µM] (inactive)
6,CCC(=O)Nc1ccc(O)cc1,0.527% [at 35.3 µM] (inactive)
7,c1ccc(CN(CC2=NCCN2)c2ccccc2)cc1,0.0771% [at 35.3 µM] (inactive)
8,NCCC(O)(P(=O)(O)O)P(=O)(O)O,0.0505% [at 35.3 µM] (inactive)
9,CC(=O)OC1C2(C)CCC(C2)C1(C)C (stereo not given),-0.288% (inactive)
10,CCN(CCCc1ccccc1)CCCc1ccccc1,-7.68% [at 35.3 µM] (inactive)
11,CN1CCN(C2=Nc3ccccc3Oc3ccc(Cl)cc32)CC1,-1.3% [at 35.3 µM] (inactive)
12,C[C@@H]1CN(c2c(F)c(F)c3c(=O)c(C(=O)O)cn(C4CC4)c3c2F)C[C@H](C)N1,1.26% [at 15.8 µM] (inactive)
13,CCCCCCCOC(=O)CCC,0.621% (inactive)
14,CCN[C@H]1CN(CCCOC)S(=O)(=O)c2sc(S(N)(=O)=O)cc21,4.48% [at 35.3 µM] (inactive)
15,CC(=O)N[C@@H](CC(C)C)C(=O)O,0.233% [at 35.3 µM] (inactive)
16,C=CCc1cc(OC)c(O)c(C(=O)NCCO)c1,-6.38% [at 35.3 µM] (inactive)
17,Cc1cccc(C)c1NC(=O)CN1CCCCCC1,1.82% [at 35.3 µM] (inactive)
18,O=c1[nH]c(=O)n([C@H]2C[C@H](O)[C@@H](CO)O2)cc1C(F)(F)F,-4.78% [at 35.3 µM] (inactive)
19,O=C(O)c1cccc(Cl)c1Cl,3.62% (inactive)
20,CC(=O)N(CC(O)CN(C(C)=O)c1c(I)c(C(=O)NCC(O)CO)c(I)c(C(=O)NCC(O)CO)c1I)c1c(I)c(C(=O)NCC(O)CO)c(I)c(C(=O)NCC(O)CO)c1I (stereo not given),3.67% [at 35.3 µM] (inactive)
